From PubChem BioAssay
Results filed as inconclusive are left out. Calls of active or inactive are those of the source.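 The calls were made as follows, unless noted: active = percent response above a set limit, the screen-wide mean plus 3 SD (cut at about 130% in these data); inactive = the rest.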

Key:
[1] = rapamycin-like changes in RPL19A-GFP expression – cell-based, S. cerevisiae, multiplex flow cytometry, primary screen (AID 1862; in the data active = percent of DMSO control GFP below about 86%;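 also: lower values mimic rapamycin by blocking the RPL19A rise seen in DMSO cells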); settings: S. cerevisiae RPL19A-GFP strain, flow cytometry fluorescence, 3 h; at 10 µM; stronger effect = lower value
[2] = TOR pathway GLN3 branch reporter MEP2-GFP changes – S. cerevisiae, multiplex flow cytometry, primary screen (AID 1867;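 active = GFP response, as percent of the DMSO control, above the screen-wide mean plus 3 SD, about 139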;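 also: median GFP channel fluorescence of barcode-gated MEP2-GFP cells measured by flow cytometry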); settings: S. cerevisiae MEP2-GFP strain, 3 h, at 10 µM, stronger effect = higher value, 100% means same as DMSO wells
[3] = TOR pathway RTG branch CIT2 reporter changes – S. cerevisiae, GFP fusion, multiplex flow cytometry, primary screen (AID 1870);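 also: barcoded CIT2-GFP strain pooled with four other GFP strains with rapamycin as positive control; median GFP fluorescence per well over plate mean of DMSO wells so 100% = DMSO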; settings: S. cerevisiae CIT2-GFP expression, 3 h, at 10 µM, stronger effect = higher value
[4] = TOR pathway LAP4-GFP level changes – S. cerevisiae, multiplex flow cytometry, primary screen (AID 1873;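 active = GFP signal, as percent of the solvent control, above the screen mean plus 3 SD, about 149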); settings: S. cerevisiae LAP4-GFP expression, 3 h, at 10 µM, stronger effect = higher value
[5] = yeast AGP1-GFP level changes, GLN3 branch – cell-based, multiplex flow cytometry, S. cerevisiae, primary screen (AID 1887;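 active = GFP signal above the screen-wide mean plus 3 SD, that is over about 124.5% of the solvent control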;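 also: AGP1-GFP fusion strain of S. cerevisiae within a five-strain barcoded multiplex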); settings: 3 h, at 10 µM, stronger effect = higher value
[6] = reduced mouse 2C T cell binding to pMHC/ICAM-1 vesicles – MLPCN validation set, flow cytometry, LFA-1/ICAM-1 modulator project, pilot screen (AID 2523;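 active = response below a set limit, under 55% cells CD8-positive and vesicle-bound, and CD8 cells' 90th-percentile brightness under 279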;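 as to vesicle binding response: mean PE anti-B7-1 fluorescence of CD8+ cells relative to row control; 100% = QL9-loaded vesicles with DMSO vehicle in the same plate row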); settings: 2C mouse CD8+ T cells, at 7 µM, stronger effect = lower value; double positive events: measured here: CD8+/vesicle+ event percentage
[7] = target: Integrin beta-1 (Homo sapiens) + Integrin alpha-4 (Homo sapiens) (UniProt P13612+P05556); assay: alpha4beta1 integrin LIBS antibody binding reduction – U937 cells, HUTS-21 mAb, flow cytometry, validation set, VLA-4 allosteric modulator project, pilot screen (AID 2674;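 active = inhibition above 50%, about 3 SD of the validation set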;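 also: antibody binding induced by the VLA-4 ligand LDV present at three times its Kd; 0% = LDV ligand with antibody and no compound and 100% = antibody without LDV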); settings: HUTS-21 LIBS mAb binding, at 6.7 µM, stronger effect = higher value, binding induced by LDV ligand
Sequence of Integrin beta-1 (Homo sapiens) + Integrin alpha-4 (Homo sapiens) (P05556 whole entry, looked up): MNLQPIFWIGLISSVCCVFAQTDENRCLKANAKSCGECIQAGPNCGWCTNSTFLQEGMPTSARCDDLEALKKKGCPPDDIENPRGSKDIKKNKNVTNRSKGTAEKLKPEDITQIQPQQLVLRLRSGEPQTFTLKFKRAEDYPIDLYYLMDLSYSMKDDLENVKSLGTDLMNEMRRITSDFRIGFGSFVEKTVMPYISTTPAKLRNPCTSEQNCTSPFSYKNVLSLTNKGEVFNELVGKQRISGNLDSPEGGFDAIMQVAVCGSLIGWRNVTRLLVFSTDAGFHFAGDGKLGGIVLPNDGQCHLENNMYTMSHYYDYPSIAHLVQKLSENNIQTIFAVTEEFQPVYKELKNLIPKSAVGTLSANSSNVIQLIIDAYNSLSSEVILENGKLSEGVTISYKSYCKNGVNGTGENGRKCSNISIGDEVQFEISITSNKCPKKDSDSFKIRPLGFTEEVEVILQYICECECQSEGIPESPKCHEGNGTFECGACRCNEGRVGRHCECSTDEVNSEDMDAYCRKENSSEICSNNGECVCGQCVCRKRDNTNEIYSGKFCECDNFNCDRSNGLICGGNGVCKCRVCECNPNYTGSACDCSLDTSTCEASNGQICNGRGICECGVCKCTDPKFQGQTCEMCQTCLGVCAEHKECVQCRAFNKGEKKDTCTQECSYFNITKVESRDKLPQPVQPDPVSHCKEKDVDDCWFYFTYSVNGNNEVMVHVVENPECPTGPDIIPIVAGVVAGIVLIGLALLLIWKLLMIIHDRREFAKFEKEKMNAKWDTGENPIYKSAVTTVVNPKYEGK
Sequence of Integrin beta-1 (Homo sapiens) + Integrin alpha-4 (Homo sapiens) (P13612 whole entry, looked up): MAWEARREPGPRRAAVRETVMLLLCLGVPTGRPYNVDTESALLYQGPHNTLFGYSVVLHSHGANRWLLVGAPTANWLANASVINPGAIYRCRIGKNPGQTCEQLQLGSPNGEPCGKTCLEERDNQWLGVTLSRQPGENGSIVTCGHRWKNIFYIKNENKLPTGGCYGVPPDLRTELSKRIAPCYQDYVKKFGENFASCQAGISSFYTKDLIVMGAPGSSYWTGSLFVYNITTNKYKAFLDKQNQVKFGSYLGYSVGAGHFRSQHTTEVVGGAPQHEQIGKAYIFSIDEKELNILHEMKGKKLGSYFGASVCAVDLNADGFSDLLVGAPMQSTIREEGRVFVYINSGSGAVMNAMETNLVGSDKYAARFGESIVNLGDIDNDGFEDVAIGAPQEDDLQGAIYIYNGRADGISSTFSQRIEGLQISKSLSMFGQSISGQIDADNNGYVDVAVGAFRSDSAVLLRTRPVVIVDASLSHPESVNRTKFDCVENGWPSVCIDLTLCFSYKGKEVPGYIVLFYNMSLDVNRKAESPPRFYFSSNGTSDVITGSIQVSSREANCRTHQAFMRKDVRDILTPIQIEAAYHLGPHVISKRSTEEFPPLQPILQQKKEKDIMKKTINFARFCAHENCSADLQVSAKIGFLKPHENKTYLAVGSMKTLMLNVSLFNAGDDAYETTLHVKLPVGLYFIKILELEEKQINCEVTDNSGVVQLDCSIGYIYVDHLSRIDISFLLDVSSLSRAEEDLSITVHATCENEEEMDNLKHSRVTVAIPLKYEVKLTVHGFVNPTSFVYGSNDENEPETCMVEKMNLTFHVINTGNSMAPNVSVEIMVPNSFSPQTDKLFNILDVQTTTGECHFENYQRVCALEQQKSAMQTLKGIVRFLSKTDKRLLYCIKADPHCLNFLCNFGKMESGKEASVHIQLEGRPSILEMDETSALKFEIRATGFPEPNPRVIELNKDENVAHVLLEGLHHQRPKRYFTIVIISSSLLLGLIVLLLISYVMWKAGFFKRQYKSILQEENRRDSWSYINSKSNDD

[8] = calorie-restriction mimetic ROS inhibitors, yeast – validation compound set, pilot screen (AID 2706;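 active = superoxide response below 65% of plate, a cut near 3 SD across the whole screen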;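 also: yeast exposed to compound for one week at 30 degrees C before staining; 100% = mean of all compound wells on the same plate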); settings: S. cerevisiae aging, superoxide DHE fluorescence; at 10 µM; stronger effect = lower value
[9] = target: Beta-adrenergic receptor kinase 1 (Homo sapiens) (UniProt P25098); assay: GRK2 binders displacing RNA aptamer, biochemical, validation, human GRK2, bead flow cytometry (AID 488806;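 active = aptamer binding inhibition above 30%, about 3 SD of noise from non-fluorescent compounds; inactive = inhibition at or below 30%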); settings: bead-bound GRK2, FAM-aptamer displacement, at 10 µM, stronger effect = higher value
Sequence of Beta-adrenergic receptor kinase 1 (Homo sapiens) (P25098 whole entry, looked up): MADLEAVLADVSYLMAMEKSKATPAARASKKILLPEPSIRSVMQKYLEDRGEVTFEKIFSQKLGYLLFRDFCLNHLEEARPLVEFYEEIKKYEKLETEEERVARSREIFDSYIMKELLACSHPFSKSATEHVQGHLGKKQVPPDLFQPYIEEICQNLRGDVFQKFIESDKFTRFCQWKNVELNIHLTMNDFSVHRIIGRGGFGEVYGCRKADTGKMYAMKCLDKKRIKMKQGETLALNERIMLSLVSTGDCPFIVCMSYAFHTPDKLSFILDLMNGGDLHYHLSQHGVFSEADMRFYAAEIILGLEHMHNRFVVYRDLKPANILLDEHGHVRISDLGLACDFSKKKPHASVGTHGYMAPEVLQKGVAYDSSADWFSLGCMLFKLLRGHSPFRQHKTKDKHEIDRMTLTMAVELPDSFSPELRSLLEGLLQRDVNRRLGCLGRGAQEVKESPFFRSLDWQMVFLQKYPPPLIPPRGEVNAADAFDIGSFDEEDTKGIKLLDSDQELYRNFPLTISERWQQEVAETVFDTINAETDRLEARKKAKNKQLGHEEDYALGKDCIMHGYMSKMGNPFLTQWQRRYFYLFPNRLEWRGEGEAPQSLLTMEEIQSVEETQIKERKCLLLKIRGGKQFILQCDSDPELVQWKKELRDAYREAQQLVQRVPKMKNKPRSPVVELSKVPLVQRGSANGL

[10] = target: Beta-2 adrenergic receptor (Homo sapiens) (UniProt P07550); assay: agonist-induced loss of surface beta2AR – cell-based, FAP fluorogen, flow cytometry, validation set, pilot screen (AID 504459;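 active = percent response above 42, roughly 3 SD of non-fluorescent test compounds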;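 also: agonist-driven loss of surface beta2AR via internalization measured by FAP dye flow cytometry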); settings: Am2.2-beta2AR cells, at 10 µM, stronger effect = higher value
Sequence of Beta-2 adrenergic receptor (Homo sapiens) (P07550 whole entry, looked up): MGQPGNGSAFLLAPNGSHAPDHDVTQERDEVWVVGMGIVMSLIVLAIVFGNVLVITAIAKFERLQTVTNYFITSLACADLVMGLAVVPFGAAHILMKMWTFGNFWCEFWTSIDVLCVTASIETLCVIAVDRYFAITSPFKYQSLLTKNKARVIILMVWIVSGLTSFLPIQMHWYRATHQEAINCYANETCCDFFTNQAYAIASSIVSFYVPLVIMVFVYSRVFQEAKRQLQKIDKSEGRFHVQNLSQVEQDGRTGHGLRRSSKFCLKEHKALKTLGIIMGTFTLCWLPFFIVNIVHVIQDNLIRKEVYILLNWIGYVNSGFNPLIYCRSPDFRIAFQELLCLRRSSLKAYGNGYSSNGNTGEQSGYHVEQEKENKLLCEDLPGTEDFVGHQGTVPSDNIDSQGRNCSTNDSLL

[11] = target: AP-2 complex subunit beta (Homo sapiens) (UniProt P63010); assay: beta-arrestin/AP2 interaction blockers – biochemical, validation set, GST-AP2 beads, flow cytometry, pilot screen (AID 504541;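 active = inhibition above 54%, about 3 SD of non-fluorescent compounds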;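 also: AP2 carries R879A mutation and is captured from E. coli lysate; bead-bound FITC arrestin peptide fluorescence measuring arrestin peptide binding to AP2; 0% = DMSO wells and 100% = excess unlabeled arrestin peptide control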); settings: FITC arrestin peptide, at 10 µM, stronger effect = higher value, AP2 beta2 appendage fragment, R879A mutant
Sequence of AP-2 complex subunit beta (Homo sapiens) (P63010 whole entry, looked up, the tested form may be a part, one chain of several): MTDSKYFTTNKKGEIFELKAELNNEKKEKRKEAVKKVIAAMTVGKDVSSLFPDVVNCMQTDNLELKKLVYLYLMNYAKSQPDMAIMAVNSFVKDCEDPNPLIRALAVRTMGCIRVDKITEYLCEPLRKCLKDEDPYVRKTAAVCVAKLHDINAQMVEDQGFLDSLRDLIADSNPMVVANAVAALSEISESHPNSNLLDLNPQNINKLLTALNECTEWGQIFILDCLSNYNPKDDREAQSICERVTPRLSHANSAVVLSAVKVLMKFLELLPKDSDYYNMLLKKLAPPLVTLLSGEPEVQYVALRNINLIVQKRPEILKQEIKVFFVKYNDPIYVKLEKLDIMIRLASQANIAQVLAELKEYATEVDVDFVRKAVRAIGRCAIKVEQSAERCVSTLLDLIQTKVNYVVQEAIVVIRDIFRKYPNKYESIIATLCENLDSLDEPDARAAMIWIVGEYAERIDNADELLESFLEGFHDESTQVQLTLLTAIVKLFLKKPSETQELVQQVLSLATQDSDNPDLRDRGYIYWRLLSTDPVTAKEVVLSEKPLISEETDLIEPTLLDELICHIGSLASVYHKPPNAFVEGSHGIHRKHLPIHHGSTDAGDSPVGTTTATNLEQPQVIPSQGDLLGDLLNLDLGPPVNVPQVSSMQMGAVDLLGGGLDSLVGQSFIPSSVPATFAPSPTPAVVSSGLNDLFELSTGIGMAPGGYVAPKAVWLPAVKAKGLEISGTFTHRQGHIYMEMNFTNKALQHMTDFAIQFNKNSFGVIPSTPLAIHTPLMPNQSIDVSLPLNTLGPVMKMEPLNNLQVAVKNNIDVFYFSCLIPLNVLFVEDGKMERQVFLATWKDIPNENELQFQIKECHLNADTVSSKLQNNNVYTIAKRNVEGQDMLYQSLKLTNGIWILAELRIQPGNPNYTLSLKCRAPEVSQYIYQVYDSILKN

[12] = cytosolic pH regulators acting via V-ATPase – S. cerevisiae, pHLuorin, HTS validation (AID 504600; in the data active = response above about 15%;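 also: plate controls were DMSO for no effect and reference compound for full effect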); settings: V-ATPase proton transport, at 10 µM, stronger effect = higher value
[13] = test system: anti-desmoglein-3 scFv antibody binding to human DSG3; assay: blockers of pathogenic pemphigus antibody–desmoglein-3 binding – biochemical, validation compound set, bead-based, flow cytometry, pilot screen (AID 588368;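 active = binding below the plate cutoff, the plate median minus 3 SD, with a reading above zero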;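 also: signal is the median channel fluorescence of bead-bound GFP antibody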); settings: Protein G beads, DSG3-Fc, scFv-GFP binding, at 10 µM, stronger effect = lower value
[14] = Nile Red efflux blockade in pump-expressing yeast – validation compound set, multiplex, phenotypic, pilot screen (AID 588506;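 active = efflux inhibition above 0.42, the validation set average plus 4 SD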;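 also: Nile Red retained in cells so higher fluorescence means more efflux inhibition; 0 = negative control wells and 1 = enniatin B 25 µM full block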); settings: S. cerevisiae pump-expressing triplex, Nile Red efflux flow cytometry; at 10 µM; stronger effect = higher value; the pumps come from Candida albicans
[15] = target: ATP-binding cassette sub-family B member 6 (Homo sapiens) (UniProt Q9NP58); assay: blockers of ABCB6-driven porphyrin uptake – K562-ABCB6 cells, flow cytometry, validation set, pilot screen (AID 588550;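 active = inhibition above the screen-wide mean plus 3 SD, about 51%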;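 also: 0% = DMSO wells and 100% = benzethonium chloride 70 µM positive control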); settings: K562-ABCB6 porphyrin accumulation, 1 h, at 10 µM, stronger effect = higher value
Sequence of ATP-binding cassette sub-family B member 6 (Homo sapiens) (Q9NP58 whole entry, looked up): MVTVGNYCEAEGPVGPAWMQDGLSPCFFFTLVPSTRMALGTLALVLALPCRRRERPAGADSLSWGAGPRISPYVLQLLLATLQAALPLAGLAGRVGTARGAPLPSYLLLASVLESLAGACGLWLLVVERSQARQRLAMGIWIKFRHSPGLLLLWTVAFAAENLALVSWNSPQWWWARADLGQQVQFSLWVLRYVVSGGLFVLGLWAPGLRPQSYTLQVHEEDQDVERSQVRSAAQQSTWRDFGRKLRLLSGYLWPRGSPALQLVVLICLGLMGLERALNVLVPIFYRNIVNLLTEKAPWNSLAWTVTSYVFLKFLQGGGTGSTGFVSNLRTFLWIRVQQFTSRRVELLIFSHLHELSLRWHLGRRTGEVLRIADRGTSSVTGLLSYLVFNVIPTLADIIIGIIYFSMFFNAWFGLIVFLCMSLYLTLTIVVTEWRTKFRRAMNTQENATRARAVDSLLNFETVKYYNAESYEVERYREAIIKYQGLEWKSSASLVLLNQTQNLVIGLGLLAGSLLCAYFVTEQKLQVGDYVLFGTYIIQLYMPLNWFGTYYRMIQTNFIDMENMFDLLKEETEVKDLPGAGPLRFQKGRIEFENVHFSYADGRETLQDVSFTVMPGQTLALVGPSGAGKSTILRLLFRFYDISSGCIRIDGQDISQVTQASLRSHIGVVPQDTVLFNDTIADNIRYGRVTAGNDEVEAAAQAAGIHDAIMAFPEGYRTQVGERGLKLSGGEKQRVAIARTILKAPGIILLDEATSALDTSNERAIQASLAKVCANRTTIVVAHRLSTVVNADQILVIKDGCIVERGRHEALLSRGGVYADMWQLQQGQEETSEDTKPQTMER

[16] = AML differentiation inducers, ER-HoxA9 marrow cells – cell-based, GFP/MAC1 double positive, flow cytometry, validation set, primary screen (AID 588685;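 active = differentiation response of at least 50%, scaled between solvent and reference control, from cells with both markers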;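 also: compound exposure lasts four days before antibody staining and flow analysis; 0% = DMSO wells and 100% = 5 µM fulvestrant positive control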); settings: stronger effect = higher value, normalized: vehicle 0, fulvestrant 100

CC1(C)CC(C(CC(=O)N2CCCC2)Cc2ccccc2)CCO1 (stereo not given)
inactive: percent of DMSO control GFP [1] 100% | GFP response vs DMSO [2] 99.7% | percent response of DMSO control [3] 104% | GFP response vs DMSO [4] 102% | GFP response, % of DMSO [5] 106% | vesicle binding response [6] 118% | inhibition [7] -2.43% | superoxide response (% of plate) [8] 107% | aptamer binding inhibition [9] -2% | response [10] -11% | inhibition [11] 21.8% | response [12] -8.82% | binding (% of control) [13] 103% | efflux inhibition (fraction of control) [14] 0.36 | inhibition [15] 18% | differentiation response [16] 15.9%
62.9%: double positive events [6]

CCc1cc(C(N)=S)ccn1
63.7%: double positive events [6]
inactive: percent of DMSO control GFP [1] 99.5% | GFP response vs DMSO [2] 104% | percent response of DMSO control [3] 104% | GFP response vs DMSO [4] 99.1% | GFP response, % of DMSO [5] 107% | vesicle binding response [6] 166% | inhibition [7] 9.63% | superoxide response (% of plate) [8] 97.7% | aptamer binding inhibition [9] 4% | response [10] -4.68% | inhibition [11] 4.47% | response [12] -4.94% | binding (% of control) [13] 101% | efflux inhibition (fraction of control) [14] 0.12 | inhibition [15] 1% | differentiation response [16] -8.96%

CN1C(C(=O)Nc2ccccn2)=C(O)c2ccccc2S1(=O)=O
63.2%: double positive events [6]
inactive: percent of DMSO control GFP [1] 101% | GFP response vs DMSO [2] 103% | percent response of DMSO control [3] 86.1% | GFP response vs DMSO [4] 106% | GFP response, % of DMSO [5] 97.6% | vesicle binding response [6] 383% | inhibition [7] -13.9% | superoxide response (% of plate) [8] 104% | aptamer binding inhibition [9] 1% | response [10] -12.3% | inhibition [11] -12.3% | response [12] -0.85% | binding (% of control) [13] 100% | efflux inhibition (fraction of control) [14] -0.07 | inhibition [15] 26% | differentiation response [16] 14.9%

COCC1CCCN(Cc2cn[nH]c2-c2cc3ccccc3o2)C1 (stereo not given)
63.3%: double positive events [6]
inactive: percent of DMSO control GFP [1] 95.9% | GFP response vs DMSO [2] 109% | percent response of DMSO control [3] 83.4% | GFP response vs DMSO [4] 115% | GFP response, % of DMSO [5] 102% | vesicle binding response [6] 181% | inhibition [7] -14.1% | superoxide response (% of plate) [8] 98.3% | aptamer binding inhibition [9] 2% | response [10] -14.2% | inhibition [11] 0.03% | response [12] 1.33% | binding (% of control) [13] 99.9% | efflux inhibition (fraction of control) [14] 0.05 | inhibition [15] 7% | differentiation response [16] 5.6%

CN1[C@@H]2CC[C@H]1CC(OC(=O)C(CO)c1ccccc1)C2 (stereo not given in full)
inactive: percent of DMSO control GFP [1] 99.6% | GFP response vs DMSO [2] 97.7% | percent response of DMSO control [3] 103% | GFP response vs DMSO [4] 86.1% | GFP response, % of DMSO [5] 98% | vesicle binding response [6] 163% | inhibition [7] 8.29% | superoxide response (% of plate) [8] 113% | aptamer binding inhibition [9] 25% | response [10] -0.25% | inhibition [11] -4.27% | response [12] 3.64% | binding (% of control) [13] 101% | efflux inhibition (fraction of control) [14] -0.205 | inhibition [15] 7% | differentiation response [16] -13.3%
61.1%: double positive events [6]

COCCOC(=O)C1=C(N)OC2=C(C(=O)CCC2)C1c1cccnc1 (stereo not given)
inactive: percent of DMSO control GFP [1] 105% | GFP response vs DMSO [2] 105% | percent response of DMSO control [3] 100% | GFP response vs DMSO [4] 89.4% | GFP response, % of DMSO [5] 101% | vesicle binding response [6] 89.9% | inhibition [7] -5.64% | superoxide response (% of plate) [8] 99.2% | aptamer binding inhibition [9] 2% | response [10] -2.38% | inhibition [11] 4.01% | response [12] 0.7% | binding (% of control) [13] 99.3% | efflux inhibition (fraction of control) [14] -0.1 | inhibition [15] -4% | differentiation response [16] 7.09%
59.9%: double positive events [6]

Cc1cccc2c1CC(C)(C)N/C2=C\C(N)=O
63.7%: double positive events [6]
inactive: percent of DMSO control GFP [1] 98.7% | GFP response vs DMSO [2] 102% | percent response of DMSO control [3] 91.8% | GFP response vs DMSO [4] 103% | GFP response, % of DMSO [5] 104% | vesicle binding response [6] 148% | inhibition [7] -217% | superoxide response (% of plate) [8] 99% | aptamer binding inhibition [9] 0% | response [10] -10.2% | inhibition [11] 10.1% | response [12] -3.68% | binding (% of control) [13] 113% | efflux inhibition (fraction of control) [14] 0.04 | inhibition [15] -25% | differentiation response [16] -12.9%

CC(=O)C1=C(Nc2ccc(C)cc2)CC(C)(O)C(C(C)=O)C1c1ccco1 (stereo not given)
inactive: percent of DMSO control GFP [1] 105% | GFP response vs DMSO [2] 104% | percent response of DMSO control [3] 93.1% | GFP response vs DMSO [4] 96.6% | GFP response, % of DMSO [5] 97.2% | vesicle binding response [6] 223% | inhibition [7] -9.79% | superoxide response (% of plate) [8] 103% | aptamer binding inhibition [9] 5% | response [10] 0.66% | inhibition [11] 36.9% | response [12] -0.29% | binding (% of control) [13] 105% | efflux inhibition (fraction of control) [14] 0.3 | inhibition [15] -19% | differentiation response [16] 14.9%
66.9%: double positive events [6]

COc1ccc(Cc2noc(CN(C)CCN3CCc4ccccc4C3)n2)cc1OC
65.2%: double positive events [6]
inactive: percent of DMSO control GFP [1] 103% | GFP response vs DMSO [2] 105% | percent response of DMSO control [3] 109% | GFP response vs DMSO [4] 91.4% | GFP response, % of DMSO [5] 103% | vesicle binding response [6] 232% | inhibition [7] -8.75% | superoxide response (% of plate) [8] 95% | aptamer binding inhibition [9] 6% | response [10] -6.59% | inhibition [11] -8.41% | response [12] 0.56% | binding (% of control) [13] 104% | efflux inhibition (fraction of control) [14] -0.1 | inhibition [15] -12% | differentiation response [16] 5.13%

CC(C)[C@H]1CN(C)CCN1Cc1cn(C)nc1-c1cccc(Cl)c1
inactive: percent of DMSO control GFP [1] 105% | GFP response vs DMSO [2] 104% | percent response of DMSO control [3] 98.9% | GFP response vs DMSO [4] 90.1% | GFP response, % of DMSO [5] 102% | vesicle binding response [6] 48.9% | inhibition [7] 3.7% | superoxide response (% of plate) [8] 104% | aptamer binding inhibition [9] -1% | response [10] -4.02% | inhibition [11] 19.9% | response [12] -0.96% | binding (% of control) [13] 99.3% | efflux inhibition (fraction of control) [14] 0.3 | inhibition [15] 1% | differentiation response [16] 3.18%
58.1%: double positive events [6]
